Source: PubChem
GALK inhibitor = galactokinase (human) inhibition | P51570 | Purified GALK, Kinase-Glo residual ATP luminescence | Potency, µM (top dose mostly 57.5 µM), without a hit: at the top dose activity change, negative = inhibition, usual class: inhibitors | 0.007% of 270,000 active | AID 1868; note: potency is the fitted concentration of half-maximal effect; % is set by controls: 0 for no effect and ±100 for the full control effect
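Human GALK (5 nM) with 35 uM ATP and 100 uM galactose in 20 mM HEPES pH 8.0, 5 mM MgCl2, 60 mM NaCl, 1 mM DTT, 0.01% BSA. After 1 h at room temperature, leftover ATP was read by Kinase-Glo Plus luminescence.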
D1 agonist = activates the human D1 dopamine receptor; P21728; 1% of 360,000 active; HEK293 T-REx D1 cells, calcium flux, agonist mode; activation, % at 2 µM; in the data active = activation above about 30%; note: 0% is about no effect
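Tetracycline-induced HEK293 TREx D1 cells, force-coupled to calcium signalling, were dye-loaded with a no-wash calcium kit. Compound was pin-added after a 10 s baseline. Fluorescence was read kinetically at 1 cycle/s for 180 s, with calcium rises flagged as agonism.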
Eya2 phos inh = inhibitors of human Eya2 phosphatase activity; AID 488837; Potency, µM (titrated, usually from 76.9 µM), for inactives: at the top dose activity, negative = inhibition, most hits filed as inhibitors; 0.006% of 330,000 active; recombinant Eya2, OMFP fluorescence dephosphorylation (OMFP is methylfluorescein phosphate); note: potency is the fitted concentration of half-maximal effect; % is set by controls: 0 for no effect and ±100 for the full control effect
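Eya2 protein (added as 0.2 uM solution) was preincubated with compound for 10 min at ambient temperature in 50 mM HEPES pH 7.5, 50 mM NaCl, 5 uM MgCl2, 0.05% BSA, 1 mM DTT. OMFP (added at 50 uM) then reacted 10 min; fluorescence read at 485/525 nm.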
D1 antagonist = human D1 dopamine receptor antagonism; HEK293 TREx D1 cells, calcium flux, dopamine EC80; stronger effect = lower value; activity change, negative = inhibition, % at 10 µM; 3.2% of 360,000 active; AID 504652; in the data active = activity change below about -30%; note: % is set by controls: 0 for no effect and ±100 for the full control effect
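Kinetic fluorescence of a calcium dye serves as the read-out. D1-expressing Hek293 Trex cells, induced overnight at 30 C, are exposed to compound for 180 s before an EC80 dopamine addition, then read 180 s further.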
USP2a inh = blocks human ubiquitin-specific protease USP2a | O75604 | USP2 core, Ub-CHOP2 coupled fluorogenic reporter, 485/531 | Potency, µM (top dose mostly 38.3 µM), inactives show at the top dose activity change, negative = inhibition, hits mostly inhibitors | 0.01% of 330,000 active | AID 463254;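 note: potency is the fitted concentration of half-maximal effect; plate controls were DMSO wells for no effect and full inhibition by NEM control for full effect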
Target sequence (O75604 whole entry, looked up): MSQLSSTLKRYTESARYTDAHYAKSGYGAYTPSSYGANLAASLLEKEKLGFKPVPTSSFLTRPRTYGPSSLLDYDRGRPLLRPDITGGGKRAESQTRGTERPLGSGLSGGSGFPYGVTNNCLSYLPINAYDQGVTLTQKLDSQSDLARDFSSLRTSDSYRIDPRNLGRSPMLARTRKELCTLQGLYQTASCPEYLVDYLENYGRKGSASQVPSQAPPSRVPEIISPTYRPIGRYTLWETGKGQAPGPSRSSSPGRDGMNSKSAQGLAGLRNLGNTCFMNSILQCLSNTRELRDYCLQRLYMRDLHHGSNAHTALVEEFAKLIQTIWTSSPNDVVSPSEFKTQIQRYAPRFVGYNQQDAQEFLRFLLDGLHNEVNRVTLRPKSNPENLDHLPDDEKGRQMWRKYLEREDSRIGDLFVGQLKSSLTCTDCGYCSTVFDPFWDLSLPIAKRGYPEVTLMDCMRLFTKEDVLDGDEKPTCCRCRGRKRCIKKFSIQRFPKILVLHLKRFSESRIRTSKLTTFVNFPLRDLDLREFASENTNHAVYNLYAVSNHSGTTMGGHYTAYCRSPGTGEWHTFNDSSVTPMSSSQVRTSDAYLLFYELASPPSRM
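Deubiquitinase activity read as fluorescence (485/531 nm) after Ub-CHOP2 cleavage activates the enterokinase reporter on its substrate; USP2 core 10nM, Ub-CHOP2 and substrate 25nM each, 30min compound preincubation then 60min RT; data normalized to NEM, curves fitted.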
D1 potentiator = potentiators of human D1 dopamine receptor | P21728 | HEK293 TREx D1 cells, calcium flux, dopamine EC20 potentiation | potentiation, % at 10 µM | 0.036% of 360,000 active | AID 504651; in the data active = potentiation above about 30%; note: 0% is about no effect
An asterisk follows results filed as active; ? = inconclusive; / = no result shown; ! = a repeat was not active. Most compounds without a hit are left out; they make up all but 3.9% or so of the library. Unless noted, calls come from the whole dose curve; as a rule, active = well fitted inhibition curve with a large enough effect; inconclusive = small, poorly fitted or top-dose-only effect, or effect the other way; inactive = flat fitted curve, though single readings scatter.

SMILES | GALK inhibitor | D1 agonist | Eya2 phos inh | D1 antagonist | USP2a inh | D1 potentiator
Cc1ccc(Sc2c(C)nn(C(=O)c3ccc(Cl)cc3)c2C)cc1 | / | 2 | / | -3 | / | 0
CCOC(=O)c1c(NC(=O)CSc2cn(CCNC(=O)c3ccccc3F)c3ccccc23)sc2c1CCCC2 | / | 0 | / | 7 | / | -3
O=C(COC(=O)Cc1ccccc1F)Nc1ccc(SC(F)F)cc1 | 3% | 8 | -3% | -35* | -1% | -7
O=C(CCc1ccccc1)NC(=S)Nc1ccccc1[N+](=O)[O-] | 3% | -1 | 8% | -34* | 0% | -1
O=C(CCCN1C(=O)c2cccnc2C1=O)Nc1ccc(Br)cc1 | 8% | -1 | 2% | -55* | 5% | -5
CNC[C@H](O)c1ccc(O)c(O)c1 | -1% | 3 | 9% | 9 | -11% | 1
CC(=O)c1ccc(N2CCN(C(=O)Nc3ccc(C(C)C)cc3)CC2)cc1 | 0% | 5 | 6% | -47* | 3% | -4
COc1cc(Cl)c(NS(=O)(=O)c2ccc3c(c2)CC(C)N3C(=O)C2CCC2)c(OC)c1 (stereo not drawn) | / | 14 | / | -31* | / | -4
CCn1c(C)c(C(C)=O)c(N2CCCCC2)nc1=S | 0% | 4 | -15% | -89* | 5% | -16
CCCCn1cc(S(=O)(=O)c2ccc(C)cc2)c(=O)c2cc(F)c(N3CCCCC3)cc21 | / | 71* | / | 12 | / | 1
Cc1ccccc1NC(=O)Cn1c(=O)n(CCCCCC(=O)NCc2ccc3c(c2)OCO3)c(=O)c2sccc21 | / | 2 | / | -3 | / | 0
COC(=O)c1cc(NC(=O)Nc2cc(OC)ccc2OC)cc(C(=O)OC)c1 | -1% | 1 | 13% | 2 | -1% | -4
Cc1nc2cc(-c3ccccc3)nn2c(C)c1CCC(=O)N1CCN(c2ccc(F)cc2)CC1 | / | 2 | / | -2 | / | -3
COc1ccc(CNC(=O)Cc2csc(NC(=O)Nc3ccccc3OC)n2)cc1 | / | 0 | 20% | -35* | 1% | -1
COc1cc(O)oc1C=Nc1ccc(C(=O)O)cc1 | 13% | 0 | 12% | -79* | -1% | 1
COc1cccc(N=Nc2c(N)[nH]n3c(=O)cc(-c4ccccc4)nc23)c1 | / | 2 | 15% | -40* | 0% | -5
O=C(NCCCN1CCN(c2ccc(F)cc2)CC1)C1COc2ccccc2C1 (stereo not drawn) | / | 11 | / | -6 | / | -5
Cc1ccccc1C(=O)Nc1ccc(S(=O)(=O)N2CCC(c3nc4ccccc4s3)CC2)cc1 | / | 1 | / | 2 | / | -1
O=C(c1ccc(C(F)(F)F)cc1)C1CCCN(C(=O)Cn2cncn2)C1 (stereo not drawn) | -6% | 4 | -5% | -37* | 0% | 8
CCOC(=O)N1CCC(NC(=O)CCCC(=O)O)CC1 | -2% | 3 | 15% | -33* | 7% | -4
CCn1cc(C(=O)OCC(=O)c2cc(C)n(-c3ccccc3)c2C)c(=O)c2ccc(C)nc21 | 2% | 0 | -14% | 5 | 0% | -4
CCN(CCNCC(O)COc1ccccc1C(C)C)c1cccc(C)c1 (stereo not drawn) | 1% | 56* | -11% | -27 | -9% | 14
CN(C)CCCNS(=O)(=O)c1ccc(Oc2ncc(C(F)(F)F)cc2Cl)cc1 | 0% | 61* | 2% | -17 | 0% | -7
COc1cc2nc(Nc3ccc(C)c(C)c3)nc(N)c2cc1OC | 2% | 1 | ? | -35*! | 0% | -3
